Screening data deposited in PubChem BioAssay by The Scripps Research Institute Molecular Screening Center.
Compounds with a hit are over-represented: about 3.4% of the library has one in this group of screens.
MITF inh: blocks human microphthalmia-associated transcription factor | 0.91% of 650,000 active | O75030 | AlphaScreen MITF homodimerization, bead proximity signal | inhibition, % at 2.6 µM; in the data active = inhibition above about 50%
FBW7 act: human FBW7 E3 ligase activation, primary screen; AlphaScreen FBW7–phospho-cyclin E peptide binding, activator screen; normalized activity (activation), % at 26.1 µM; 0.13% of 650,000 active; in the data active = normalized activity above about 1.9%;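 also: purified mutant Fbw7 with reduced substrate affinity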
GPR151 activ: human GPR151 activation | Q8TDV0 | PathHunter beta-arrestin GPR151 cells, luminescence | activation, % at 11.2 µM | 1% of 650,000 active; in the data active = activation above about 4.9%
Target sequence (Q8TDV0 whole entry, looked up): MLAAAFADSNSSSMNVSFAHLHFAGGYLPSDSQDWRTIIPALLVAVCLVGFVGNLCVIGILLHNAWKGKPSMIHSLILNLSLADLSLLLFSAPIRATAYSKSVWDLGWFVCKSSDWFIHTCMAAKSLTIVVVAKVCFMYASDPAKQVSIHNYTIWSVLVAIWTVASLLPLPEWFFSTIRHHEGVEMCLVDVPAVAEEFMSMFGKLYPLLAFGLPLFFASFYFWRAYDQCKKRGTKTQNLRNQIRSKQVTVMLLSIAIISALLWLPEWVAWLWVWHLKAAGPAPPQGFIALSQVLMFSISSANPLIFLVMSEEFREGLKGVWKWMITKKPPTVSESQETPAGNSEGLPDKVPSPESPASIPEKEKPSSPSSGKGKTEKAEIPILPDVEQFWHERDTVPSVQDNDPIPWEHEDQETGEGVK
TEAD-YAP inh: TEAD-YAP interaction inhibition; inhibition, % at 9.12 µM; HEK-TIYL cells, TEAD-Gal4/YAP UAS-luciferase luminescence; AID 1259422; 1.4% of 640,000 active; in the data active = inhibition above about 32%
Large screens that a line does not name were inactive.

N#Cc1nc(N2CCCC2)nc(N2CCCC2)n1	TEAD-YAP inh 37
CCc1nc(SCc2ccc(Cl)cc2Cl)c(C#N)c2c1CCCC2	FBW7 act 2.2
CCCNc1nc(Nc2ccc3ncccc3c2)nc2c1ncn2-c1ccccc1	TEAD-YAP inh 34
CCOC(=O)c1sc(NC(C)=O)cc1C	none
Cc1cncc2cccc(NC3CCCN(C(=O)C(O)c4ccc(Cl)cc4)C3)c12 (configuration not stated)	TEAD-YAP inh 42
CCCCN1C(=O)C(=O)c2cc(Br)ccc21	TEAD-YAP inh 41
CCOC(=O)C1=CN(Cc2ccc(F)cc2)C=C(C(=O)OCC)C1c1ccc(SC)cc1	FBW7 act 1.9
COc1ccc(-c2nc3cc(C)ccc3o2)cc1N	TEAD-YAP inh 88
CCc1nc2sc3c(c2c2nnc(SCC(=O)N4CCCC4)n12)CCCC3	none
OCCC1CCCCN1c1ccnc2c(-c3ccc(F)cc3)cnn12 (configuration not stated)	TEAD-YAP inh 97
Cc1cc(C)c(NC(=O)c2ccc(Cl)cc2)c([N+](=O)[O-])c1	TEAD-YAP inh 41.6
CCOC(=O)CN1C(=O)S/C(=C/c2ccc(F)cc2)C1=O	none
COC(=O)c1ccc(N2CCCCCC2)c(NS(=O)(=O)c2ccc(OC)cc2)c1	TEAD-YAP inh 57
O=C(Nc1c(Cl)cccc1Cl)C1Cc2ccccc2CN1S(=O)(=O)c1ccc(F)cc1 (configuration not stated)	none
Cc1cc(NCCc2ccc(O)cc2)nc(-c2cccs2)n1	none
COc1ccc(-c2cc(C(=O)NCC(C)C)no2)cc1OC	none
CCN(CC)CCC(=O)C(O)(c1ccccc1)c1ccccc1	none
Cc1cc(Br)cc(C)c1NC(=O)NC1(C(F)(F)F)Oc2ccc(Cl)cc2O1 (configuration not stated)	none
CC(=O)c1cccc(NC(=O)CSc2ccc(-c3ccccn3)nn2)c1	none
COc1ccc(CCn2c(C)c3c(=O)n(-c4nc5ccccc5s4)[nH]c3cc2=O)cc1	none
Oc1ccc(-c2cn3ccccc3n2)cc1O	none
CNC(=O)c1ccccc1Nc1cc(Nc2ccc3[nH]cc(C(=O)C(=O)N(C)C)c3c2)ncc1C(F)(F)F	TEAD-YAP inh 51
Cc1ccc(OCC(=O)NC(=S)Nc2ccccn2)c(Br)c1	TEAD-YAP inh 87.8
Cc1cc(C(=O)Nc2cccc3ccc(-n4ccnc4)nc23)no1	none
COc1ccc(-c2cn3nc(N4CCCC(C(=O)O)C4)sc3n2)cc1 (configuration not stated)	none
N#Cc1ccsc1NC(=O)c1ccc2c(c1)CCCC2	TEAD-YAP inh 43
Cc1ccc2nc(Cl)c3cc(C(=O)N4CCN(C)CC4)sc3c2c1	none
COC(=O)c1ccccc1Sc1c(-c2ccccc2)nc2ncccn12	TEAD-YAP inh 45
CC(=O)c1ccc(OCC(=O)NC(C)c2cnn(-c3ccccc3C)c2C)cc1 (configuration not stated)	TEAD-YAP inh 34.4
Cc1ccc(-c2nnc(N3CCN(C(=O)c4ccco4)CC3)c3ccccc23)cc1	FBW7 act 2.3
COc1cccc2cc(C(=O)NCc3ccco3)c(=Nc3ccc(C(=O)O)cc3)oc12	TEAD-YAP inh 46
CC1=C(C(=O)Nc2ccccc2F)C(c2ccccn2)C2=C(CC(C)(C)CC2=O)N1 (configuration not stated)	none
Cc1nnc(SCc2ccc(Cl)cc2)nc1/C=C/N(C)C	none
O=C(NCc1ccccc1)c1ccnc(-c2cccs2)c1	none
CCCCc1ccc(C2=N/C(=C\c3ccc(C(C)C)cc3)C(=O)O2)cc1	none
O=C1CN(C(=O)CSc2nnc3sc4ccccc4n23)c2ccccc2N1	none
Clc1ccc(Nc2nccn3c(-c4ccoc4)cnc23)cc1	TEAD-YAP inh 40
COc1ccc(N2C(N)=C(C#N)C(c3ccc(F)cc3)C3=C2CCCC3=O)cc1 (configuration not stated)	TEAD-YAP inh 51
O=C(Cc1ccc([N+](=O)[O-])cc1)N/N=C/c1ccccc1O	none
Nc1ccc2nc(SCc3cccc4nsnc34)sc2c1	none
CCOC(=O)c1c(/N=c2\oc3c(OC)cccc3cc2C(=O)Nc2ccc(OC)cc2)sc2c1CCCC2	TEAD-YAP inh 36.2
CCc1nnc(-c2cc3ccccc3n2CC(=O)Nc2ccc(OC)cc2OC)o1	none
Cc1cccn2cc(-c3ccc(NC(=O)CC(C)C)cc3)nc12	none
Cc1cnc(Nc2ccc(N3CCOCC3)cc2)nc1Nc1ccccc1C(N)=O	TEAD-YAP inh 93.0
OC[C@@H]1CCCN1c1ccnc2c(-c3cc4ccccc4o3)cnn12	TEAD-YAP inh 44
CCOC(=O)N1CCN(c2c(NCc3ccccc3)c(=O)c2=O)CC1	TEAD-YAP inh 56.0
CC(C)n1c(N2CCc3ccccc3C2)nc2c(Nc3ccc(Oc4ccccc4)cc3)ncnc21	none
CCOC(=O)c1[nH]c(C)c(C(=O)Nc2ccc(OC)cc2)c1C	none
